Measurements as given in PubChem BioAssay (NCI).
Compounds without any hit were thinned out: in the full panel of roughly 83,000, 20% have a hit.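 96-well plates, one dose, 48 hours. Percent growth reported; active if below 10.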 Activity calls are given as the source filed them.

Assays:
Assay in all cases: NCI-60 one-dose screen, 48 h (100 = growth as untreated, 0 = no growth, -100 = all killed)
Settings in all cases: 10 µM
HT29 colon = tested on: HT29 colon
SNB-75 CNS = tested on: SNB-75 CNS
SNB-19 CNS = tested on: SNB-19 CNS
U251 CNS = tested on: U251 CNS
PC-3 prostate = tested on: PC-3 prostate
SK-MEL-5 melanoma = tested on: SK-MEL-5 melanoma
UACC-62 melanoma = tested on: UACC-62 melanoma
LOX IMVI melanoma = tested on: LOX IMVI melanoma
SK-MEL-28 melanoma = tested on: SK-MEL-28 melanoma
SK-MEL-2 melanoma = tested on: SK-MEL-2 melanoma

Measured: growth

CCOC(=O)N1C=CC2C=CC1C1C=CC=CC2N1C(=O)OCC (stereo not given)
inactive: HT29 colon 94.8% | SNB-75 CNS 80.4% | SNB-19 CNS 94.1% | U251 CNS 93.5% | PC-3 prostate 90.1% | SK-MEL-5 melanoma 84.1% | UACC-62 melanoma 91.6% | LOX IMVI melanoma 102% | SK-MEL-28 melanoma 87.8% | SK-MEL-2 melanoma 90.9%

O=C1/C(=C\c2cn(C(=O)c3ccc(Cl)cc3)c3ccccc23)c2ccccc2N1C(=O)c1ccc(Cl)cc1
inactive: HT29 colon 70.4% | SNB-75 CNS 54.4% | SNB-19 CNS 98.2% | U251 CNS 74.2% | PC-3 prostate 65.7% | SK-MEL-5 melanoma 74.9% | UACC-62 melanoma 88.9% | LOX IMVI melanoma 67.2% | SK-MEL-28 melanoma 103% | SK-MEL-2 melanoma 49.8%

O=C(Nc1cccc(-n2cc(-c3ccncc3)c(-c3cc(O)cc(Cl)c3)n2)c1)c1ccc(N2CCOCC2)c(C(F)(F)F)c1
inactive: HT29 colon 16.9% | SNB-75 CNS 23.1% | SNB-19 CNS 12.1% | PC-3 prostate 19.1% | SK-MEL-5 melanoma 32.2% | UACC-62 melanoma 10.8% | SK-MEL-2 melanoma 22.9%
active: U251 CNS -9.64% | LOX IMVI melanoma -48.7% | SK-MEL-28 melanoma -52.4%

Cc1cc2c(C)c3cc(C)c(N)cc3nc2cc1N
active: HT29 colon -25.5% | PC-3 prostate 7.77% | LOX IMVI melanoma 4.46% | SK-MEL-2 melanoma -18.1%
inactive: SNB-75 CNS 21.8% | SNB-19 CNS 18.3% | U251 CNS 14.9% | SK-MEL-5 melanoma 19.8% | UACC-62 melanoma 24.2% | SK-MEL-28 melanoma 38.9%

CCOCCOCCOCCOCCOCCOCCOCCOCCOCCO (tested in a mixture with another compound)
active: HT29 colon -44% | U251 CNS 7.66% | PC-3 prostate 9.21% | SK-MEL-5 melanoma -81.6% | LOX IMVI melanoma -72.5% | SK-MEL-2 melanoma -61.7%
inactive: SNB-75 CNS 32.8% | SNB-19 CNS 25.2% | UACC-62 melanoma 13.2% | SK-MEL-28 melanoma 36.5%

COc1cc(-c2cc(/C=C/C(=O)c3ccc(N)cc3)[nH]n2)cc(OC)c1OC
inactive: SNB-19 CNS 36.6% | PC-3 prostate 11.1% | SK-MEL-5 melanoma 11.8% | UACC-62 melanoma 20.6% | SK-MEL-2 melanoma 28.6%
active: HT29 colon 2.34% | SNB-75 CNS 8.6% | U251 CNS -58.4% | LOX IMVI melanoma -52.3% | SK-MEL-28 melanoma 6.59%

c1ccc2c(c1)oc1c3cccnc3ccc21
inactive: HT29 colon 95.8% | SNB-75 CNS 70.1% | SNB-19 CNS 95.3% | U251 CNS 97.9% | PC-3 prostate 79.3% | SK-MEL-5 melanoma 96.7% | UACC-62 melanoma 92.8% | LOX IMVI melanoma 87.1% | SK-MEL-28 melanoma 92.7% | SK-MEL-2 melanoma 96.9%

O=C1NC(=O)N(Cc2ccccc2)CC1Br (stereo not given)
inactive: HT29 colon 77.3% | SNB-75 CNS 91.4% | SNB-19 CNS 90.6% | U251 CNS 59.6% | PC-3 prostate 73.1% | SK-MEL-5 melanoma 77.5% | UACC-62 melanoma 72.8% | LOX IMVI melanoma 25.8% | SK-MEL-28 melanoma 97.7% | SK-MEL-2 melanoma 70.4%

CC(C)(C)NC/C(=C\c1ccccc1)C(=O)c1ccccc1
active: HT29 colon -46.1% | U251 CNS -18.1% | PC-3 prostate 0.348% | SK-MEL-5 melanoma -66.9% | UACC-62 melanoma -79.3% | LOX IMVI melanoma -77% | SK-MEL-28 melanoma -29.2% | SK-MEL-2 melanoma -64.3%
inactive: SNB-75 CNS 26.9% | SNB-19 CNS 66.1%

Cc1cccc(C)c1NC(=O)c1sc2nc3c(cc2c1N)C(=O)CCC3
inactive: HT29 colon 85.6% | SNB-75 CNS 82.6% | SNB-19 CNS 66.5% | U251 CNS 85.6% | PC-3 prostate 70.2% | SK-MEL-5 melanoma 57.7% | UACC-62 melanoma 67.4% | LOX IMVI melanoma 91.3% | SK-MEL-28 melanoma 81.3% | SK-MEL-2 melanoma 69.7%

O=C(Nc1nc2ccccc2s1)Nc1ccc([N+](=O)[O-])cc1Cl
inactive: HT29 colon 55.8% | SNB-75 CNS 16.8% | SNB-19 CNS 111% | U251 CNS 32.6% | PC-3 prostate 52% | SK-MEL-5 melanoma 98.5% | UACC-62 melanoma 67.1% | LOX IMVI melanoma 12.7% | SK-MEL-28 melanoma 68.5% | SK-MEL-2 melanoma 111%

Cc1ccc(-c2n[nH]c(=O)c3noc(-c4ccc(C)cc4)c23)cc1
active: HT29 colon 6.9% | SNB-75 CNS -15% | SK-MEL-2 melanoma 9.04%
inactive: SNB-19 CNS 56% | U251 CNS 27.7% | PC-3 prostate 28% | SK-MEL-5 melanoma 15.9% | UACC-62 melanoma 28.6% | LOX IMVI melanoma 44% | SK-MEL-28 melanoma 52%

O=C1/C(=C/c2ccc(Cl)cc2)SC(=Nc2ccc(Cl)cc2)N1Cc1nc2ccccc2[nH]1
inactive: HT29 colon 97% | SNB-75 CNS 27.1% | SNB-19 CNS 75% | U251 CNS 76.2% | PC-3 prostate 41.6% | SK-MEL-5 melanoma 81.3% | UACC-62 melanoma 64.6% | LOX IMVI melanoma 78% | SK-MEL-28 melanoma 92.6% | SK-MEL-2 melanoma 88.4%

COC(=O)c1c(-c2ccccc2)csc1NC(=O)c1c(-c2ccccc2)noc1C
active: HT29 colon 7.12% | LOX IMVI melanoma -50%
inactive: SNB-75 CNS 48.1% | SNB-19 CNS 43.9% | U251 CNS 13.3% | PC-3 prostate 32.5% | SK-MEL-5 melanoma 32% | UACC-62 melanoma 48.3% | SK-MEL-28 melanoma 47.9% | SK-MEL-2 melanoma 61.2%

NC(=O)CC1(c2ccccc2)CCCCC1
inactive: HT29 colon 104% | SNB-75 CNS 95.3% | SNB-19 CNS 105% | U251 CNS 102% | PC-3 prostate 99.4% | SK-MEL-5 melanoma 106% | UACC-62 melanoma 107% | LOX IMVI melanoma 96.1% | SK-MEL-28 melanoma 110% | SK-MEL-2 melanoma 102%

O=C(c1ccc(Cl)cc1Cl)N1CCOCC1
inactive: HT29 colon 105% | SNB-75 CNS 81.8% | SNB-19 CNS 103% | U251 CNS 105% | PC-3 prostate 96.4% | SK-MEL-5 melanoma 96.3% | UACC-62 melanoma 101% | LOX IMVI melanoma 96.8% | SK-MEL-28 melanoma 110% | SK-MEL-2 melanoma 96.5%

COc1ccc(C2=Nc3c(C)nn(-c4ccccc4)c3NC(c3ccc(Oc4ccnc5cc(Cl)ccc45)c(OC)c3)C2)cc1 (stereo not given)
inactive: HT29 colon 56.2% | SNB-75 CNS 62.3% | SNB-19 CNS 78.6% | U251 CNS 86.7% | PC-3 prostate 54.8% | SK-MEL-5 melanoma 89.4% | UACC-62 melanoma 75.9% | LOX IMVI melanoma 89.3% | SK-MEL-28 melanoma 95.1% | SK-MEL-2 melanoma 90.9%

O=C(Nc1ccncc1)C(=O)c1cn(S(=O)(=O)c2cc(Cl)cc(Cl)c2)c2ccccc12
inactive: HT29 colon 42.4% | SNB-75 CNS 59.6% | SNB-19 CNS 82.4% | U251 CNS 58.1% | PC-3 prostate 63.9% | SK-MEL-5 melanoma 62.7% | UACC-62 melanoma 57.4% | LOX IMVI melanoma 48% | SK-MEL-28 melanoma 78.4% | SK-MEL-2 melanoma 61.7%

O=S(=O)(Nc1ccccn1)c1ccc(N=Nc2ccc(O)c3ncccc23)cc1
inactive: HT29 colon 79.5% | SNB-19 CNS 12% | LOX IMVI melanoma 13.7% | SK-MEL-28 melanoma 33.9%
active: SNB-75 CNS -6.04% | U251 CNS 0.16% | PC-3 prostate -5.46% | SK-MEL-5 melanoma -4.96% | UACC-62 melanoma -4.64% | SK-MEL-2 melanoma -30.1%

COc1cc(C2CC(c3ccc(Nc4ccnc5cc(Cl)ccc45)cc3)=NN2c2ccc(Cl)cc2)cc(OC)c1OC (stereo not given)
inactive: HT29 colon 32.6% | SNB-75 CNS 57.2% | SNB-19 CNS 67.9% | U251 CNS 51.9% | PC-3 prostate 36.4% | SK-MEL-5 melanoma 46.8% | UACC-62 melanoma 22.2% | LOX IMVI melanoma 56.3% | SK-MEL-28 melanoma 67.4% | SK-MEL-2 melanoma 55.2%

c1ccc(CP(Cc2ccccc2)c2ccccc2)cc1
inactive: HT29 colon 88.2% | SNB-75 CNS 101% | SNB-19 CNS 105% | U251 CNS 93.6% | PC-3 prostate 86.2% | SK-MEL-5 melanoma 99% | UACC-62 melanoma 99.3% | LOX IMVI melanoma 86.8% | SK-MEL-28 melanoma 110% | SK-MEL-2 melanoma 97%

CN1c2ccccc2[C@]2(Cc3ccccc3)Cc3ccccc3N[C@H]12
inactive: HT29 colon 86.9% | SNB-75 CNS 89.6% | SNB-19 CNS 104% | U251 CNS 106% | PC-3 prostate 100% | SK-MEL-5 melanoma 108% | UACC-62 melanoma 87.5% | LOX IMVI melanoma 104% | SK-MEL-28 melanoma 99.7% | SK-MEL-2 melanoma 95%

Cc1cc(Cl)nc(N(CCCNc2ccnc3cc(Cl)ccc23)Cc2cccs2)n1
active: HT29 colon 1.59% | U251 CNS 8.68% | SK-MEL-5 melanoma -74.3% | LOX IMVI melanoma -1.18%
inactive: SNB-75 CNS 55.6% | SNB-19 CNS 42.9% | PC-3 prostate 10.1% | UACC-62 melanoma 10% | SK-MEL-28 melanoma 16.1% | SK-MEL-2 melanoma 16.9%

COc1ccc(Cn2c(C(N)=O)cc3c2-c2nc(N)ncc2CCC3)cc1
inactive: HT29 colon 93.2% | SNB-75 CNS 97.2% | SNB-19 CNS 102% | U251 CNS 99.3% | PC-3 prostate 99.3% | SK-MEL-5 melanoma 98.7% | UACC-62 melanoma 95.4% | LOX IMVI melanoma 107% | SK-MEL-28 melanoma 99.2% | SK-MEL-2 melanoma 105%

N#CCCN1C/C(=C/c2ccccc2)C(=O)/C(=C/c2ccccc2)C1
active: HT29 colon -48.5% | U251 CNS -0.696% | UACC-62 melanoma 0.851% | LOX IMVI melanoma -65.5%
inactive: SNB-75 CNS 62.1% | SNB-19 CNS 68% | PC-3 prostate 41.1% | SK-MEL-5 melanoma 29% | SK-MEL-28 melanoma 54.2% | SK-MEL-2 melanoma 62.3%

C(CCCC1=NCCO1)CCCC1=NCCO1
inactive: HT29 colon 118% | SNB-75 CNS 77.5% | SNB-19 CNS 97.8% | U251 CNS 97.9% | PC-3 prostate 98% | SK-MEL-5 melanoma 99.7% | UACC-62 melanoma 93% | LOX IMVI melanoma 94% | SK-MEL-28 melanoma 95.4% | SK-MEL-2 melanoma 98.3%

C=C(C(=O)c1ccccc1)C(NC(C)(C)C)c1ccccc1 (stereo not given)
active: HT29 colon -26.1% | U251 CNS 4.4% | PC-3 prostate 5.45% | SK-MEL-5 melanoma -25.6% | UACC-62 melanoma 0.104% | LOX IMVI melanoma -82.2% | SK-MEL-28 melanoma 9.1% | SK-MEL-2 melanoma -13.9%
inactive: SNB-75 CNS 53.6% | SNB-19 CNS 80.8%

COc1cc(C(=O)N2CCN(c3ccccc3OC)CC2)c(N)cc1OCCCN1CCN(c2ccccc2OC)CC1
inactive: HT29 colon 98.2% | SNB-75 CNS 104% | SNB-19 CNS 104% | U251 CNS 96.6% | PC-3 prostate 69% | SK-MEL-5 melanoma 44.4% | UACC-62 melanoma 79.4% | LOX IMVI melanoma 78.8% | SK-MEL-28 melanoma 119% | SK-MEL-2 melanoma 83.2%
